Laboratory results as given in PubChem BioAssay.
Calls of active or inactive are those of the source.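 The calls were made as follows, unless noted: active = compound that reduces growth-factor-driven endothelial tube area in a mixed cell culture, no cutoff stated; inactive = the rest.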

Columns and labels:
[1] = stimulators of nuclear beta-catenin in C2C12, primary screen, imaging, WNT3A-conditioned medium, mouse C2C12, NPC library (AID 1117326; in the data active = nuclear beta-catenin stimulation mostly above about 4.2%, no sharp cut-off; inactive = mostly below about 10%; also: reference of the scale not given here); conditions: stronger effect = higher value
[2] = stimulators of insulin release from INS-1E, primary screen, cell-based, 5 mM glucose, NPC library (AID 1117329;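 active = compound raises insulin release from rat beta cells at 5 mM glucose, no numeric limit stated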; also: reference of the scale not given here); conditions: rat INS-1E insulin secretion, at 10 µM, stronger effect = higher value
[3] = growth inhibition of GSK3B-pretreated HCT116 cells – cell-based, CellTiter-Glo, 0.2 to 20 µM (AID 1117336;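 active = compounds lowering colon cancer cell viability after pretreatment blocking the GSK3B kinase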); conditions: HCT116 viability after GSK3B inhibitor, at 20 µM, stronger effect = higher value
[4] = inhibition of endothelial tube formation, primary screen, imaging, VEGF stimulated, CD31 staining, tube area, NPC library (AID 1117340); conditions: VEGF-stimulated ADSC/ECFC co-culture, at 10 µM, stronger effect = higher value
[5] = glucagon-like peptide 1 release enhancers, primary assay, NCI-H716 cell line, NPC library (AID 1117341;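 active = compound raises GLP1 secretion from the human gut endocrine cells, with no numeric limit stated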; also: reference of the scale not given here); conditions: NCI-H716 cells, at 10 µM, stronger effect = higher value
[6] = HCT116 colon cancer cell growth inhibition, primary screen, CellTiter-Glo luminescence, NPC library (AID 1117342;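 active = compounds that lower survival of HCT116 colon cancer cells in the luminescence readout, no numeric limit stated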); conditions: at 20 µM (top of the series)
[7] = CellTiter-Glo luminescent readout of SW480 viability loss, NPC library primary (AID 1117343;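 active = compounds that lower viability of the colon cancer cells in the luminescence readout, with no numeric limit stated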); conditions: CellTiter-Glo luminescence; at 20 µM (top of the series)
[8] = decreased DLD-1 cellular survival, CellTiter-Glo luminescent readout, NPC compound collection, primary HTS (AID 1117346;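 active = compounds that lower survival of DLD-1 colon cancer cells in the luminescence readout, no cutoff given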); conditions: DLD-1 viability, CellTiter-Glo luminescence; at 20 µM (top of the series)

Row | Structure (SMILES) | nuclear beta-catenin stimulation ([1]; at 10 µM) | nuclear beta-catenin stimulation ([1]; stimulation, at 2 µM) [%] | insulin secretion stimulation [2] | viability decrease [3] | tube area decrease [4] | GLP1 secretion stimulation [5] | inhibition of viability [6] | viability decrease (inhibition) [7] | viability decrease (inhibition) [8]
1 | N[C@@H](CSSC[C@H](N)C(=O)O)C(=O)O | 1.1% (inactive) | 3.2 | -2.2% (inactive) | 0.8% (inactive) | -4% (inactive) | 3.6% (inactive) | -21.6% (inactive) | 38.7% (inactive) | 8.45% (inactive)
2 | CCCC(=O)O[C@]1(C(=O)CC)CC[C@H]2[C@@H]3CCC4=CC(=O)CC[C@]4(C)[C@H]3[C@@H](O)C[C@@]21C | -0.2% (inactive) | 1.5 | 6.6% (inactive) | 12.1% (inactive) | -2.7% (inactive) | 5.3% (inactive) | 18.1% (inactive) | 35.2% (inactive) | 25.5% (inactive)
3 | N#CC1(c2ccc(F)cc2)CCC(=O)CC1 | -0.7% (inactive) | -2.1 | 2.2% (inactive) | 5.9% (inactive) | 0.9% (inactive) | 1.7% (inactive) | 8.6% (inactive) | 3.1% (inactive) | -1.9% (inactive)
4 | N#C[C@H]1C[C@H]2C[C@@H]2N1C(=O)[C@@H](N)C12CC3CC(CC(O)(C3)C1)C2 | 0.4% (inactive) | 1.1 | -2% (inactive) | -4.75% (inactive) | 2.7% (inactive) | 1.4% (inactive) | -5.3% (inactive) | 9.8% (inactive) | 6.25% (inactive)
5 | Nc1c(N=Nc2ccc(-c3ccc(N=Nc4cc(S(=O)(=O)O)c5ccccc5c4N)cc3)cc2)cc(S(=O)(=O)O)c2ccccc12 | -3.3% (inactive) | 0.3 | 2% (inactive) | -26.6% (inactive) | 16.8% (inactive) | -1.7% (inactive) | -132% (inactive) | -0.2% (inactive) | -66.6% (inactive)
6 | CCCCC/C(C=O)=C\c1ccccc1 | 0.8% (inactive) | 4.5 | 1% (inactive) | -20.6% (inactive) | 30.3% (inactive) | 0.1% (inactive) | 1.1% (inactive) | 12.8% (inactive) | -11.3% (inactive)
7 | Cc1c(C)c2c(c(C)c1OC(=O)CCC(=O)O)CC[C@@](C)(CCC[C@H](C)CCC[C@H](C)CCCC(C)C)O2 | -0.9% (inactive) | -0.6 | 2.6% (inactive) | 36.4% (inactive) | 61.9% (active) | -3.2% (inactive) | 54.9% (active) | 75% (active) | 66% (active)
8 | CCOC(=O)c1cccc(N)c1 | -0.3% (inactive) | -1.1 | 1.3% (inactive) | 4.6% (inactive) | -29.7% (inactive) | -4.7% (inactive) | -7.9% (inactive) | 35.4% (inactive) | 4.45% (inactive)
9 | CN[C@H](CC(C)C)C(=O)N[C@H]1C(=O)N[C@@H](CC(N)=O)C(=O)N[C@H]2C(=O)N[C@H]3C(=O)N[C@H](C(=O)N[C@H](C(=O)O)c4cc(O)cc(O)c4-c4cc3ccc4O)[C@H](O)c3ccc(c(Cl)c3)Oc3cc2cc(c3O[C@@H]2OC(CO)[C@@H](O)[C@H](O)[C@@H]2O[C@H]2C[C@](C)(N)[C@H](O)[C@H](C)O2)Oc2ccc(cc2Cl)[C@H]1O (some centres undefined) | -0.7% (inactive) | 2.4 | -0.1% (inactive) | -6.3% (inactive) | 7.3% (inactive) | -0.9% (inactive) | -1.3% (inactive) | 5% (inactive) | -10% (inactive)
10 | CCN1C(=O)c2ccccc2C1Nc1ccc(OCCN2CCCCC2)cc1 (centres undefined) | 0.7% (inactive) | 0.3 | 18.5% (inactive) | 10.5% (inactive) | 14.2% (inactive) | 7.7% (inactive) | 47.4% (inactive) | 13.4% (inactive) | -3.1% (inactive)
11 | Cc1[nH]cnc1-c1ccc(Cl)cc1 | 1.4% (inactive) | 1 | 0.25% (inactive) | 11.7% (inactive) | -1.2% (inactive) | 0.1% (inactive) | 17% (inactive) | -17.6% (inactive) | 3.8% (inactive)
12 | O=C(CCCCCCCCC#CI)Oc1ccccc1 | 3% (inactive) | 0.2 | -1.7% (inactive) | 56% (active) | 13% (inactive) | 0.3% (inactive) | -7.3% (inactive) | 68.3% (active) | 63.9% (active)
13 | Cc1cn([C@@H]2O[C@H](CO)[C@@H](O)[C@H]2F)c(=O)[nH]c1=O | -2.3% (inactive) | -0.8 | 0.3% (inactive) | 26.6% (inactive) | -11.7% (inactive) | -3% (inactive) | 4.6% (inactive) | 3.1% (inactive) | 6.8% (inactive)
14 | O=C(O)CNC(=O)CNC(=O)CNC(=O)CSC(=O)c1ccccc1 | -0.8% (inactive) | -1.6 | 1.2% (inactive) | -1.9% (inactive) | -8.3% (inactive) | 4.6% (inactive) | 0.6% (inactive) | 12.5% (inactive) | 14.5% (inactive)
15 | CCCCNc1ccc(C(=O)OCCN(CC)CC)cc1 | 4% (inactive) | 1.7 | 7.25% (inactive) | 50.2% (active) | 19.5% (inactive) | 3.7% (inactive) | 81.8% (active) | 60.6% (active) | 88.7% (active)
16 | Cc1cccc(C)c1NC(=O)CN1CCCCCC1 | -2% (inactive) | 0.1 | 1.9% (inactive) | -6.6% (inactive) | -7.7% (inactive) | -1% (inactive) | -16.3% (inactive) | 23.3% (inactive) | -8.2% (inactive)
